Reference: PubChem BioAssay (NCI)
About 83,000 compounds went through this panel and 20% of them were active in at least one assay; those are over-represented in the sample as a whole.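 Results are percent growth after 48 hours of single-concentration exposure. 100 means growth as in untreated cells, lower positive values show inhibition; negative values down to -100 show cell death.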 The source made the active and inactive calls. Rule for the calls: active = growth percent below 10; inactive = the rest.

Tests used:
Test in all cases: NCI-60 one-dose screen, 48 h (100 = growth as untreated, 0 = no growth, -100 = all killed)
Conditions in all cases: 10 µM unless noted
NCI-H23 lung = tested on: NCI-H23 lung
NCI-H226 lung = tested on: NCI-H226 lung
NCI-H322M lung = tested on: NCI-H322M lung
HOP-62 NSCLC = tested on: HOP-62 NSCLC
NCI-H460 lung = tested on: NCI-H460 lung
HOP-92 NSCLC = tested on: HOP-92 NSCLC
NCI-H522 lung = tested on: NCI-H522 lung
A549/ATCC NSCLC = tested on: A549/ATCC NSCLC
786-0 renal = tested on: 786-0 renal
COLO 205 colon = tested on: COLO 205 colon

Measured: growth

CCCC(=O)Oc1ccc(/C(=C(\C)c2ccccc2)c2ccc(OCCN(CC)CC)cc2)cc1
inactive: NCI-H23 lung 87.6% | NCI-H226 lung 99.3% | NCI-H322M lung 83.3% | HOP-62 NSCLC 92.9% | NCI-H460 lung 69.8% | HOP-92 NSCLC 57.7% | NCI-H522 lung 72.1% | A549/ATCC NSCLC 67.2% | 786-0 renal 71% | COLO 205 colon 51%

Oc1ccc2cc(Br)ccc2c1-c1c(O)ccc2cc(Br)ccc12
active: NCI-H460 lung 8.23%
inactive: NCI-H23 lung 55.4% | NCI-H226 lung 81.6% | NCI-H322M lung 57.1% | HOP-62 NSCLC 72.2% | HOP-92 NSCLC 20% | NCI-H522 lung 53.9% | A549/ATCC NSCLC 44% | 786-0 renal 77.8% | COLO 205 colon 54.7%

Nc1cccc(-c2nc3sccn3c2-c2ccnc(NCCNS(=O)(=O)c3ccc(C(F)(F)F)cc3)n2)c1
inactive: NCI-H23 lung 56% | NCI-H226 lung 29.3% | NCI-H322M lung 42.4% | HOP-62 NSCLC 49.6% | NCI-H460 lung 43.5% | NCI-H522 lung 71.6% | A549/ATCC NSCLC 30% | 786-0 renal 65.5% | COLO 205 colon 58.8%
active: HOP-92 NSCLC -6.13%

CN(C)CCCC(C#N)c1ccccc1 (stereo not given)
inactive: NCI-H23 lung 103% | NCI-H226 lung 107% | NCI-H322M lung 115% | HOP-62 NSCLC 103% | NCI-H460 lung 116% | HOP-92 NSCLC 105% | NCI-H522 lung 119% | A549/ATCC NSCLC 105% | 786-0 renal 97.9% | COLO 205 colon 119%

Cn1ccc(Nc2nccc(Oc3ccc(C(=O)Nc4cccc(F)c4)c(Cl)c3)n2)c1
inactive: NCI-H23 lung 67.3% | NCI-H226 lung 68% | NCI-H322M lung 48.4% | HOP-62 NSCLC 100% | NCI-H460 lung 106% | HOP-92 NSCLC 76.4% | NCI-H522 lung 43.1% | A549/ATCC NSCLC 97.2% | 786-0 renal 79.8% | COLO 205 colon 105%

COc1cc(-c2nn(-c3cccc(NC(=O)Nc4ccc(Cl)c(Cl)c4)c3)cc2-c2ccncc2)ccc1Cl
active: NCI-H23 lung 1.67% | NCI-H226 lung 9.61% | NCI-H460 lung 2.32% | HOP-92 NSCLC -34.3% | NCI-H522 lung -14.7% | A549/ATCC NSCLC -5.88% | COLO 205 colon -80.4%
inactive: NCI-H322M lung 38.8% | HOP-62 NSCLC 10.2% | 786-0 renal 15.3%

CCN(CC)CCCNc1nccc2ccc(Cl)cc12
inactive: NCI-H23 lung 107% | NCI-H226 lung 97.9% | NCI-H322M lung 104% | HOP-62 NSCLC 96.5% | NCI-H460 lung 103% | HOP-92 NSCLC 68.1% | NCI-H522 lung 102% | A549/ATCC NSCLC 94.9% | 786-0 renal 104% | COLO 205 colon 108%

COc1ccc(S(=O)(=O)n2cc(C(=O)C(=O)Nc3ccncc3)c3ccccc32)cc1F
inactive: NCI-H23 lung 65.2% | NCI-H226 lung 82.9% | NCI-H322M lung 88.6% | HOP-62 NSCLC 61.4% | NCI-H460 lung 69.5% | HOP-92 NSCLC 62.1% | NCI-H522 lung 65.3% | A549/ATCC NSCLC 71% | 786-0 renal 84.7% | COLO 205 colon 94%

O=C(Nc1cccc(-n2cc(-c3ccncc3)c(-c3ccc(Cl)c(O)c3)n2)c1)Nc1cccc(C(F)(F)F)c1
active: NCI-H460 lung 7.29% | HOP-92 NSCLC -17.7% | NCI-H522 lung -10.8% | A549/ATCC NSCLC 5.74%
inactive: NCI-H23 lung 14.6% | NCI-H226 lung 35.1% | NCI-H322M lung 48.2% | HOP-62 NSCLC 38.1% | 786-0 renal 34.4% | COLO 205 colon 94.2%

N/C(=N\C(N)=N\c1nc2ccccc2s1)c1ccncc1
inactive: NCI-H23 lung 77.7% | NCI-H226 lung 76.1% | NCI-H322M lung 96% | HOP-62 NSCLC 60.7% | NCI-H460 lung 94% | HOP-92 NSCLC 65.2% | A549/ATCC NSCLC 89.3% | 786-0 renal 73.9% | COLO 205 colon 64.3%
active: NCI-H522 lung 2.64%

CC12CCCC(CC(=O)c3[nH]c4ccccc4c31)C2 (stereo not given)
active: NCI-H460 lung 7.52% | NCI-H522 lung 2.33% | COLO 205 colon 7.12%
inactive: NCI-H23 lung 33.5% | NCI-H226 lung 60.8% | NCI-H322M lung 35.7% | HOP-62 NSCLC 28.2% | HOP-92 NSCLC 47% | A549/ATCC NSCLC 27.7% | 786-0 renal 41.4%

COc1ccc(S(=O)(=O)Nc2cc(/C=C\c3cc(OC)c(OC)c(OC)c3)cc(OC)c2OC)cc1
inactive: NCI-H23 lung 36.2% | NCI-H226 lung 35.2% | NCI-H322M lung 27.1% | HOP-62 NSCLC 52.9% | HOP-92 NSCLC 20.1% | A549/ATCC NSCLC 21.2% | 786-0 renal 14%
active: NCI-H460 lung 8.41% | NCI-H522 lung -21.4% | COLO 205 colon -62.4%

O=[N+]([O-])c1cccc(-c2nc3sccn3c2-c2ccnc(NCCCNS(=O)(=O)c3ccc(C(F)(F)F)cc3)n2)c1
inactive: NCI-H23 lung 29.7% | NCI-H226 lung 23.8% | NCI-H322M lung 63.1% | HOP-62 NSCLC 50% | NCI-H460 lung 40.2% | HOP-92 NSCLC 53% | NCI-H522 lung 20.8% | A549/ATCC NSCLC 31.3% | 786-0 renal 51.8% | COLO 205 colon 24.7%

Cc1ccc(-c2cc3nc(-c4ccccc4)nc(C(Cl)Cl)n3n2)cc1
inactive: NCI-H23 lung 30.3% | NCI-H226 lung 70.9% | NCI-H522 lung 95.4%
active: NCI-H322M lung -85.9% | HOP-62 NSCLC -60.1% | NCI-H460 lung -48% | HOP-92 NSCLC -81.5% | A549/ATCC NSCLC -58.1% | 786-0 renal -79.3% | COLO 205 colon -66.1%

CC(=O)Nc1scc[n+]1Cc1ccccc1
inactive: NCI-H23 lung 88% | NCI-H226 lung 106% | NCI-H322M lung 131% | HOP-62 NSCLC 105% | NCI-H460 lung 112% | HOP-92 NSCLC 99.2% | NCI-H522 lung 103% | A549/ATCC NSCLC 104% | 786-0 renal 102% | COLO 205 colon 111%

CCN(CC)c1ccc(/C=C2\Oc3ccc(O)c(I)c3C2=O)cc1
inactive: NCI-H23 lung 67.5% | NCI-H226 lung 88.8% | NCI-H322M lung 96.9% | HOP-62 NSCLC 77.8% | NCI-H460 lung 25.5% | HOP-92 NSCLC 81.9% | NCI-H522 lung 22.6% | A549/ATCC NSCLC 46% | 786-0 renal 73.6% | COLO 205 colon 64.3%

COc1ccc(-n2c(-c3ccccc3)c(-c3ccccc3)c3c(SCC(=O)N/N=C/c4ccc(Cl)cc4)ncnc32)cc1
inactive: NCI-H23 lung 68.2% | NCI-H226 lung 76.6% | NCI-H322M lung 97.2% | HOP-62 NSCLC 85.5% | NCI-H460 lung 102% | HOP-92 NSCLC 66.8% | NCI-H522 lung 83.5% | A549/ATCC NSCLC 93.1% | 786-0 renal 92.5% | COLO 205 colon 104%

COc1cc2c(cc1OCCCCCn1c3ccccc3c3ccccc31)N=C[C@@H]1CCCN1C2=O
active: NCI-H23 lung -25.5% | NCI-H226 lung -91.8% | HOP-62 NSCLC -38.5% | NCI-H460 lung -84.3% | HOP-92 NSCLC -65.5% | NCI-H522 lung -22.3% | A549/ATCC NSCLC -66.9% | 786-0 renal -92.9% | COLO 205 colon -85.9%
inactive: NCI-H322M lung 16.2%

C=C[C@@H]1C[C@H](O)Cc2ccccc2N1
inactive: NCI-H23 lung 104% | NCI-H226 lung 111% | NCI-H322M lung 125% | HOP-62 NSCLC 99.2% | NCI-H460 lung 107% | HOP-92 NSCLC 137% | NCI-H522 lung 121% | A549/ATCC NSCLC 95.4% | 786-0 renal 112% | COLO 205 colon 117%

O=C1CCCCC1(c1ccccc1)c1ccccc1
inactive: NCI-H23 lung 98.8% | NCI-H226 lung 99.8% | NCI-H322M lung 111% | HOP-62 NSCLC 103% | NCI-H460 lung 103% | HOP-92 NSCLC 89.3% | NCI-H522 lung 99% | A549/ATCC NSCLC 110% | 786-0 renal 109% | COLO 205 colon 109%

Cc1nn(-c2ccc(Cl)cc2)c2ncnc(N/N=C/c3cccc([N+](=O)[O-])c3)c12
inactive: NCI-H23 lung 94.3% | NCI-H226 lung 104% | NCI-H322M lung 96.4% | HOP-62 NSCLC 107% | NCI-H460 lung 77.8% | HOP-92 NSCLC 20.4% | NCI-H522 lung 103% | A549/ATCC NSCLC 104% | 786-0 renal 96.4% | COLO 205 colon 95.3%

Nc1cc2c([nH]c[n+]2CC#CCCl)c(SCC#CCCl)n1
active: NCI-H23 lung -72.2% | NCI-H226 lung -42.5% | NCI-H322M lung -66.6% | HOP-62 NSCLC -62.8% | NCI-H460 lung -7.39% | HOP-92 NSCLC -39.7% | NCI-H522 lung -90.7% | A549/ATCC NSCLC -7.51% | 786-0 renal -86.5% | COLO 205 colon -48.5%

Cc1nc2ncccc2nc1Nc1ccc(S(=O)(=O)Nc2ccccn2)cc1
inactive: NCI-H23 lung 90.6% | NCI-H226 lung 94.5% | NCI-H322M lung 96.1% | HOP-62 NSCLC 97% | NCI-H460 lung 106% | HOP-92 NSCLC 54.3% | NCI-H522 lung 81.6% | A549/ATCC NSCLC 101% | 786-0 renal 94.9% | COLO 205 colon 98.5%

COc1cc(-c2nn(-c3cccc(NC(=O)Nc4ccc(Cl)c(C(F)(F)F)c4)c3)cc2-c2ccncc2)ccc1Cl
inactive: NCI-H226 lung 12.1% | NCI-H322M lung 32.3% | 786-0 renal 15.1%
active: NCI-H23 lung 5.69% | HOP-62 NSCLC 5.4% | NCI-H460 lung 1.7% | HOP-92 NSCLC -37.5% | NCI-H522 lung -13.9% | A549/ATCC NSCLC -10.4% | COLO 205 colon -91.6%

COc1ccc(-c2[nH]nc(N)c2-c2cc(OC)c3c(c2)OCO3)cc1
active: NCI-H522 lung -21%
inactive: NCI-H23 lung 63.4% | NCI-H226 lung 84.9% | NCI-H322M lung 92.9% | HOP-62 NSCLC 59.8% | NCI-H460 lung 33.1% | HOP-92 NSCLC 69.7% | A549/ATCC NSCLC 52% | 786-0 renal 77.6% | COLO 205 colon 61.3%

CCN(CC)c1ccc(N=O)cc1
inactive: NCI-H23 lung 81.7% | NCI-H226 lung 101% | NCI-H322M lung 87.7% | HOP-62 NSCLC 91.8% | NCI-H460 lung 58.9% | HOP-92 NSCLC 51.9% | A549/ATCC NSCLC 59.7% | 786-0 renal 91.8% | COLO 205 colon 13.9%
active: NCI-H522 lung -80.9%

COc1cc(C(=O)/C=C/c2ccc3nc(-c4cc(F)cc(F)c4)sc3c2)cc(OC)c1OC
inactive: NCI-H23 lung 99.3% | NCI-H226 lung 120% | NCI-H322M lung 93% | HOP-62 NSCLC 92.3% | NCI-H460 lung 110% | HOP-92 NSCLC 83.4% | NCI-H522 lung 97.4% | A549/ATCC NSCLC 94.2% | 786-0 renal 93.4% | COLO 205 colon 115%
